Experimental data: PubChem BioAssay
Results filed as inconclusive are left out. Activity calls are given as the source filed them. Cut-off read from the data, not from the text of the source, unless noted: active = inhibition above about 30%; inactive = the rest.

Legend:
[1] = reduced viability of SK-BR-3 breast cancer cells – cell-based, 24 h, human, pilot screen (AID 572;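 active = viability at or below 10% of carrier control in both of two separate runs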;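 note: compound exposure lasted between 18 and 24 h rather than exactly 24 h; 100% = carrier-treated control wells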); settings: SK-BR-3 viability, CellTiter-Glo luminescence, at 10 µM, stronger effect = lower value
[2] = HUVEC growth inhibition – cell-based, human, primary screen (AID 575;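 active = viability at or below 30% in both replicate assays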;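 note: 100% = median of untreated cell wells with 0.1% DMSO on each plate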); settings: HUVEC proliferation, CellTiter-Glo luminescence, 72 h; at 10 µM; stronger effect = lower value
[3] = H69AR cell proliferation blockers – human, duplicate replicates, primary screen (AID 580;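 active = viability at or under a set limit in both replicates, limit being median viability minus 3 SD, cut at about 48% in these data, passing the limit was not always enough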;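 note: 100% = mean luminescence of untreated wells and 0% = no signal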); settings: H69AR lung tumor cells viability, ATP luminescence, 72 h; at 10 µM; stronger effect = lower value
[4] = MRP1 drug-resistance reversers in H69AR cells – cell-based, doxorubicin co-treatment, pilot screen (AID 601;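 active = viability loss from added drug above about 55%, and viability with drug at most 40%, in both replicates, limit read from the data, passing the limit was not always enough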); settings: CellTiter-Glo, 72 h, at 10 µM; for differential viability (reversal): stronger effect = higher value
[5] = yeast transport mutant growth inhibition pilot in 384-well plates, post-Golgi transport modulator project (AID 636; in the data active = inhibition above about 31%); settings: absorbance 615 nm, about 18 h, stronger effect = higher value
[6] = growth suppression of yeast trafficking mutant, preliminary HTS, modulators of trafficking downstream of Golgi apparatus project, 1536-format plate, OD 615 nm (AID 637); settings: yeast transport mutant growth, absorbance 615 nm, 18 h; stronger effect = higher value
[7] = S. cerevisiae growth inhibition in permissive medium (OD615), pilot counter-assay for S. cerevisiae lifespan shortening project, permissive growth control (AID 705;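 active = growth inhibition above 25% in both replicates, a cutoff set 3 SD above the mean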); settings: OD615, 24 h, at 10 µM, stronger effect = higher value
[8] = S. cerevisiae growth inhibition in restrictive medium, OD615, pilot screen, restrictive growth control, yeast lifespan reduction project (AID 706;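 active = growth inhibition above a set limit, 3 SD over mean compound inhibition, in both replicates, cut at about 43% in these data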;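 note: modified DeaD lifespan yeast strain shifted to restrictive glucose medium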); settings: OD615, 48 h, at 10 µM, stronger effect = higher value
[9] = doxorubicin toxicity protection in MRP-1 cells – H69AR cells, CellTiter-Glo, duplicate, MRP-1 activator project, pilot screen (AID 807;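 active = viability increase at or above a cutoff of the median across tested compounds plus 3 SD, cut at about 8.5% in these data, passing the limit was not always enough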;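 note: compound pretreatment 18-22 h then 72 h combined with doxorubicin; 0% = doxorubicin alone and 100% = vehicle without doxorubicin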); settings: H69AR viability with doxorubicin, CellTiter-Glo luminescence; at 10 µM; stronger effect = higher value
[10] = viability of HCT116 without oncogenic beta-catenin – human colon tumor cells, pilot screen (AID 823;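 active = cell viability at or below a set limit in both duplicate runs, the limit being the all-compound median minus 4 SD, cut at about 23% in these data, passing the limit was not always enough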;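 note: 0% = wells killed by 20 µM Hyamine and 100% = untreated DMSO cell wells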); settings: HCT116 beta-catenin knockout viability, CellTiter-Glo, 60 h; at 10 µM; stronger effect = lower value
[11] = viability of PTEN-null HCT116 cells – cell-based, HCT116 clonal line, CellTiter-Glo, pilot screen (AID 824;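 active = viability at or below 27.92% in each of two runs, the all-compound median minus 4 SD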;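 note: 0% = 20 µM Hyamine control and 100% = vehicle cell control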); settings: HCT116 PTEN-deleted viability, 60 h, at 10 µM, stronger effect = lower value
[12] = RAM pathway blockade in budding yeast – dse1pr::URA3 reporter, 5-FOA selection, pilot screen (AID 869;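 active = inhibition over a set limit, the all-compound mean plus 3 SD, in both replicate runs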;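 note: 0% = DMSO wells with no growth and 100% = 10 µM 1-NA-PP1 with full growth; RAM network block rescues cells from 5-FOA so hits raise OD615 growth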); settings: S. cerevisiae dse1pr::URA3 5-FOA growth, OD615, 2 d; at 10 µM; stronger effect = higher value; strain carries analog-sensitive mutant Cbk1 kinase
[13] = RAM signaling pathway blockade in yeast – S. cerevisiae, Pdr1DBD-CYC8 efflux-inhibited sensitized strain, primary screen (AID 1298;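 active = RAM network inhibition above 8.4% in each of two replicates, 3 SD over the compound average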;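 note: 0% = DMSO untreated cells without growth and 100% = 10 µM 1-NA-PP1 full growth; higher means more yeast growth rescued from 5-FOA killing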); settings: S. cerevisiae cbk1-as DSE1-URA3 strain, 5-FOA growth OD615, 2 d; at 50 µM; stronger effect = higher value
[14] = H69AR cells + 2 uM doxorubicin, measured here: viability with 2 uM doxorubicin, stronger effect = lower value
[15] = H69AR cells, compound alone cytotoxicity

| Compound | viability [1] | viability [2] | viability [3] | differential viability (reversal) ([4]; H69AR cells + 2 uM doxorubicin) | viability [4, 14] [%] | viability [4, 15] [%] | inhibition [5] | inhibition [6] | growth inhibition [7] | growth inhibition [8] | viability increase [9] | viability [10] | viability [11] | inhibition [12] | RAM network inhibition [13] |
| --- | --- | --- | --- | --- | --- | --- | --- | --- | --- | --- | --- | --- | --- | --- | --- |
| CC1CCN(c2c(NCc3ccc(C(=O)N4c5ccccc5CC4C)cc3)c(=O)c2=O)CC1 (configuration not stated) | 95% (inactive) | 70.5% (inactive) | 37.2% (active) | -11.5% (inactive) | 48.7 | 37.2 | -0.13% (inactive) | 2.33% (inactive) | -17.3% (inactive) | -17.2% (inactive) | -7.24% (inactive) | 72.1% (inactive) | 66.8% (inactive) | 2.15% (inactive) | 2.31% (inactive) |
| COC(=O)c1[nH]c2c(c1C)C(=O)CC(c1cc(OC)ccc1OC)C2 (configuration not stated) | 98.5% (inactive) |  | 14.9% (active) | -37% (inactive) | 51.9 | 14.9 | -6.8% (inactive) | -6.33% (inactive) | -10.4% (inactive) | -8.8% (inactive) | -5.77% (inactive) | 34.6% (inactive) | 29.4% (inactive) |  | 1.94% (inactive) |
| O=C(CCCn1c(=O)[nH]c2ccsc2c1=O)N1CCN(c2ccccn2)CC1 | 89% (inactive) | 99.5% (inactive) | 101% (inactive) | 6.23% (inactive) | 94.5 | 101 | -6.4% (inactive) | -0.18% (inactive) | -0.715% (inactive) | 2.48% (inactive) | -4.76% (inactive) | 100% (inactive) |  | 2.25% (inactive) | 4.21% (inactive) |
| CCNc1ccc(C(=O)OCC)cc1NC(=O)c1cc(S(=O)(=O)N2CCOCC2)ccc1C | 108% (inactive) | 83.3% (inactive) | 98.5% (inactive) | 8.02% (inactive) | 90.5 | 98.5 | 2.99% (inactive) | 5.41% (inactive) | -9.95% (inactive) | -3.6% (inactive) | -5.71% (inactive) |  | 87.1% (inactive) | 0.96% (inactive) | 8.14% (inactive) |
| Cc1oc(-c2cccc(Cl)c2)nc1CN1CCC(C(=O)N2CCN(c3ccccc3F)CC2)CC1 | 73% (inactive) | 4.6% (active) | 32.3% (active) | -24.7% (inactive) | 57 | 32.3 | -1.6% (inactive) | -3.28% (inactive) | 0.125% (inactive) | 1.06% (inactive) | -7.78% (inactive) | 17.2% (active) | 10.2% (active) | 1.05% (inactive) | 6.04% (inactive) |
| O=C(Nc1cnccn1)c1cccs1 | 115% (inactive) | 106% (inactive) | 99% (inactive) | 7.32% (inactive) | 91.7 | 99 | -10.8% (inactive) | 1.77% (inactive) | -10.4% (inactive) | 1.52% (inactive) | -2.25% (inactive) |  | 94.2% (inactive) | 0.89% (inactive) | 7.21% (inactive) |
| Cc1ccc(C)n1-c1ccc(-n2cnnn2)cc1 | 103% (inactive) | 97.5% (inactive) |  | -24.2% (inactive) | 76.6 | 52.4 | -3.47% (inactive) | -1.09% (inactive) | -9.52% (inactive) | 0.21% (inactive) | -7.7% (inactive) | 9.95% (active) | 10.3% (active) | 1.65% (inactive) | 5.78% (inactive) |
| CCOC(=O)Cn1c(CN(C)Cc2ccccc2)nc2c1c(=O)n(C)c(=O)n2C | 94% (inactive) | 112% (inactive) | 87.1% (inactive) | -9.54% (inactive) | 96.6 | 87.1 | -7.43% (inactive) | 0.18% (inactive) | -28.8% (inactive) | -4.63% (inactive) | -2.98% (inactive) | 82.9% (inactive) |  | 0.24% (inactive) | -0.42% (inactive) |
| Cc1nonc1NC(=O)c1ccccc1Br | 101% (inactive) | 95.8% (inactive) | 91.8% (inactive) | 4.93% (inactive) | 86.8 | 91.8 | -3.6% (inactive) | -1.64% (inactive) | -16.1% (inactive) | -8.82% (inactive) | 0.21% (inactive) | 93.7% (inactive) | 101% (inactive) | 2.3% (inactive) | -0.15% (inactive) |
| CC12CCC(C(=O)N3CCN(C(=O)C45CCC(C)(C(=O)O4)C5(C)C)CC3)(OC1=O)C2(C)C | 109% (inactive) | 97.5% (inactive) | 105% (inactive) | 20.1% (inactive) | 84.7 | 105 | -3.47% (inactive) | -7.64% (inactive) | -17% (inactive) | -7.99% (inactive) | -0.17% (inactive) | 102% (inactive) | 94.1% (inactive) | 1.42% (inactive) | 0.26% (inactive) |
| COc1ccc(OCCCC(=O)Nc2nncs2)cc1 | 97% (inactive) | 101% (inactive) | 89.6% (inactive) | 6.49% (inactive) | 83.1 | 89.6 | -5.27% (inactive) | -2.73% (inactive) | -11.5% (inactive) | -0.545% (inactive) | -0.07% (inactive) | 94.5% (inactive) |  | 2.95% (inactive) | 4.52% (inactive) |
